# Source: PubChem BioAssay
# Inconclusive results are not listed. Calls of active or inactive are those of the source. Unless noted, the limit is not given here; nearly all actives have AC50 up to about 26 µM.
# Experiments:
# [1] = growth inhibition of DIPG glioma cells, dose response, cell-based, SU-DIPG-XVII, MIPE5.0, CellTiter-Glo, qHTS (AID 1347060); settings: SU-DIPG-XVII viability, CellTiter-Glo ATP luminescence;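 as to AC50: cells exposed to compound for 48 hours before viability readout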
# [2] = growth inhibition of DIPG glioma cells, dose response, cell-based, JHH-DIPG-1, MIPE4.0, CellTiter-Glo, qHTS (AID 1347062; cut-off not given, nearly all actives have AC50 up to about 27 µM;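 as to AC50: cells exposed to compound for two days before readout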); settings: JHH-DIPG-1 viability, CellTiter-Glo ATP luminescence
# [3] = growth inhibition of DIPG glioma cells, dose response, cell-based, SU-DIPG-XIII, MIPE5.0, CellTiter-Glo, qHTS (AID 1347064; cut-off not given, nearly all actives have AC50 up to about 23 µM;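 as to AC50: cells exposed to compound for 48 hours before the viability read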); settings: SU-DIPG-XIII viability, CellTiter-Glo ATP luminescence
# [4] = viability loss in pontine glioma line – cell-based, SU-DIPG-XXV, MIPE5.0, CellTiter-Glo, qHTS, dose response (AID 1347065); settings: CellTiter-Glo ATP luminescence;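 also: cells exposed to compound for 48 hours before ATP readout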
# [5] = SU-DIPG-VI glioma cell viability, MIPE4.0 library, CellTiter-Glo luminescence, qHTS (AID 1347066; cut-off not given, nearly all actives have AC50 up to about 30 µM;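 also: cells exposed to compound for 48 hours before readout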); settings: CellTiter-Glo ATP luminescence
# [6] = JHH-DIPG-1 glioma cell viability, MIPE5.0 library, CellTiter-Glo luminescence, qHTS (AID 1347067); settings: JHH-DIPG-1 glioma viability, CellTiter-Glo ATP luminescence;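 also: cells exposed to compound for 48 hours before readout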
# [7] = SU-DIPG-XXV glioma cell viability, MIPE5.0 library, qHTS (AID 1347068; cut-off not given, nearly all actives have IC50 up to about 30 µM;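 as to IC50: cells exposed to compound for 48 hours before viability readout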)
# [8] = sensitizers of A549 cells to miR-34 induction, primary screen, imaging, A549 dox-inducible miR-34, nuclei and caspase counts (AID 1347080;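 active = compounds whose cell count with miR-34 switched on is under 0.7 times the count with it off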); settings: A549 miR-34 inducible, Hoechst nuclei count, 48 h
# [9] = modifiers of HSF1 nuclear foci, imaging, Selleck Cancer Library (AID 1347162; in the data active = plate-normalised HSF1 focus index below about 0.46); settings: human cells, at 10 µM; SSMD: measured here: HSF1 foci SSMD mean; cell count: measured here: cell number; plate-normalised HSF1 focus index: stronger effect = lower value
# [10] = survival rescue of mitochondrial mutant cells in low glucose, primary screen, MELAS cybrids, Rieske KO mouse fibroblasts, CellTiter-Glo (AID 1508586;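 active = mean z-score across replicates of 1.96 or higher in either the MELAS or the Rieske mutant cell line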;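 also: z relative to plate mean and SD of compound and empty wells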)
# [11] = target: NAD(+) hydrolase SARM1 (Homo sapiens) (UniProt Q6SZW1); test: SARM1 TIR NADase inhibitors, cell lysate, NAD-Glo luminescence (AID 1508614;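 active = compound whose remaining NAD level is above about 45 nM, limit read from the data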;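 also: higher remaining NAD means stronger inhibition of SARM1 NADase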); settings: SAM-TIR HEK293T lysate NADase, at 1 µM, stronger effect = higher value
# Sequence of NAD(+) hydrolase SARM1 (Homo sapiens) (Q6SZW1 whole entry, looked up): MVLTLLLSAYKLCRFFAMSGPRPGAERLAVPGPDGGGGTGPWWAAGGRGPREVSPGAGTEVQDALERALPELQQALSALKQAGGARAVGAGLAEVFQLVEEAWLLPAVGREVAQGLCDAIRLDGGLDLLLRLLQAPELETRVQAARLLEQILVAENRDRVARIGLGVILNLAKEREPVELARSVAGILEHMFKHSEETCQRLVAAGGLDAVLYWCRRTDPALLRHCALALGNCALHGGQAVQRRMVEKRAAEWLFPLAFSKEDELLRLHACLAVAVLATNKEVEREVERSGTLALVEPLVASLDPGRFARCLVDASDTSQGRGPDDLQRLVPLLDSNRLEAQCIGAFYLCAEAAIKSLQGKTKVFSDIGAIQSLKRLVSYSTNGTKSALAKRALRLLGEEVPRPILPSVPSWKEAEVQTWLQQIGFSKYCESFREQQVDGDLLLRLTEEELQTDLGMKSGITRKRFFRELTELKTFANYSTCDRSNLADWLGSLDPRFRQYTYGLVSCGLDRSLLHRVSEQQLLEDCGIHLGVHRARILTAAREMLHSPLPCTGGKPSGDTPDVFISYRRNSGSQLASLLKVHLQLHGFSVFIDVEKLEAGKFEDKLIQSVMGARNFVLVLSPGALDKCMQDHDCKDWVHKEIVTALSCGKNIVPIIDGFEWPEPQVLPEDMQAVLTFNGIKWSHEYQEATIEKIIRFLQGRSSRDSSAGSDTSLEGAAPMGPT
# [12] = growth inhibition of DIPG glioma cells, dose response, cell-based, SU-DIPG-IV, MIPE4.0, CellTiter-Glo, qHTS (AID 1347063; cut-off not given, nearly all actives have AC50 up to about 30 µM;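 also: compound exposure lasted 48 hours before the viability readout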); settings: SU-DIPG-IV viability, CellTiter-Glo ATP luminescence
# [13] = measured here: relative caspase fold change +Dox/-Dox
# [14] = measured here: total cells with miR-34 induction, stronger effect = lower value
# [15] = measured here: total cells without miR-34 induction
# [16] = MELAS cybrid survival, CellTiter-Glo 48 h, stronger effect = higher value
# [17] = Rieske KO mouse fibroblast survival, CellTiter-Glo 72 h
structure (smiles),measurement,setting,value
CC(=O)Nc1ccc(OC[C@](C)(O)C(=O)Nc2ccc([N+](=O)[O-])c(C(F)(F)F)c2)cc1,outcome,[1],inactive
same,outcome,[2],inactive
same,outcome,[3],inactive
same,outcome,[4],inactive
same,outcome,[5],inactive
same,outcome,[6],inactive
same,outcome,[7],inactive
same,fold change,[8]; stronger effect = lower value,0.963 (inactive)
same,fold change,[8]; [13],0.857
same,cell count,[8]; [14],7800
same,cell count,[8]; [15],8100
same,SSMD,[9],0.174
same,cell count,[9],7020
same,plate-normalised HSF1 focus index,[9],1.01 (inactive)
same,z-score,[10]; [16],-0.592 (inactive)
same,z-score,[10]; [17],0.733
Cc1ncc(OC[C@@]2(c3cccc(F)c3)C[C@H]2C(=O)Nc2ccc(F)cn2)c(C)n1,outcome,[1],inactive
same,outcome,[3],inactive
same,outcome,[4],inactive
same,outcome,[6],inactive
same,outcome,[7],inactive
Cc1[nH]ncc1-c1cc2nc([C@@H]3CC4CCN3CC4)[nH]c(=O)c2s1,AC50,[1],18600 nM (active)
same,AC50,[4],16600 nM (active)
same,AC50,[6],14800 nM (active)
same,IC50,[7],23500 nM (active)
C[C@@H]1O[C@@H](O[C@@H]2C=C3CC[C@@H]4[C@H](CC[C@]5(C)[C@@H](c6ccc(=O)oc6)CC[C@]45O)[C@@]3(C)CC2)[C@H](O)[C@H](O)[C@H]1O,AC50,[1],14.8 nM (active)
same,AC50,[3],16.6 nM (active)
same,AC50,[4],18.6 nM (active)
same,AC50,[6],11.8 nM (active)
same,z-score,[10]; [16],1.14 (inactive)
same,z-score,[10]; [17],-0.344
same,remaining NAD,[11],10 nM (inactive)
COc1cc(C)[nH]c(=O)c1CNC(=O)c1c(C)n([C@H](C)C2CCN(CC(F)(F)F)CC2)c2ccccc12,outcome,[1],inactive
same,outcome,[4],inactive
same,outcome,[6],inactive
CCOc1ccccc1-n1c(C(C)N2CCN(C(=O)COc3ccc(Cl)cc3)CC2)nc2ccccc2c1=O (configuration not stated),AC50,[1],16600 nM (active)
same,AC50,[4],18600 nM (active)
same,IC50,[7],18600 nM (active)
same,fold change,"[8]; stronger effect = lower value, cell number ratio, induced over uninduced",0.777 (inactive)
same,fold change,[8]; [13],0.61
same,cell count,[8]; [14],5130
same,cell count,[8]; [15],6610
same,z-score,[10]; [16],1.76 (inactive)
same,z-score,[10]; [17],1.03
C[C@@H]1CC[C@@]2(OC1)O[C@H]1C[C@H]3[C@@H]4CC=C5C[C@@H](O[C@@H]6O[C@H](CO)[C@@H](O[C@@H]7O[C@@H](C)[C@H](O)[C@@H](O)[C@H]7O)[C@H](O)[C@H]6O[C@@H]6O[C@@H](C)[C@H](O)[C@@H](O)[C@H]6O)CC[C@]5(C)[C@H]4CC[C@]3(C)[C@H]1[C@@H]2C,AC50,[1],661 nM (active)
same,AC50,[2],2350 nM (active)
same,AC50,[12],833 nM (active)
same,AC50,[3],148 nM (active)
same,AC50,[4],468 nM (active)
same,AC50,[5],5260 nM (active)
same,AC50,[6],742 nM (active)
same,IC50,[7],3720 nM (active)
